± gives the standard deviation of the averaged measurements.
Tests used:
DLD1 [1] = assay: cell viability (CellTiter-Glo) relative to plate median (fraction of plate median); higher = more viable cells; conditions: 5 µM; treatment time 24 h; reporter: 7TFP
Procedure, shortened: (§1)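 Cells were seeded in 384-well plates; these were colorectal cancer lines stably transduced with lentiviral 7TFP or TCF4/Wnt firefly luciferase reporters. After 24 h, library compounds went in at a final 5 µM, and exposure lasted 24 h. Parallel plates were then read for firefly luciferase or CellTiterGlo luminescence, each well normalised to its plate median, with two independent replicates averaged.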

HCT116 = assay: as above; conditions: 5 µM; treatment time 24 h; reporter: TCF4/Wnt
Procedure, shortened: as §1

SW480 [2] = assay: as above; conditions: 5 µM; treatment time 24 h; reporter: 7TFP
Procedure, shortened: as §1

DLD1 [3] = assay: TCF/Wnt firefly luciferase reporter signal relative to plate median (fraction of plate median); higher = higher Wnt reporter signal; conditions: 5 µM; treatment time 24 h; reporter: 7TFP
Procedure, shortened: as §1

SW480 [4] = assay: as above; conditions: 5 µM; treatment time 24 h; reporter: 7TFP
Procedure, shortened: as §1

Row | Compound | cell viability (DLD1 [1]) | cell viability (HCT116) | cell viability (SW480 [2]) | TCF/Wnt firefly luciferase reporter signal (DLD1 [3]) | TCF/Wnt firefly luciferase reporter signal (SW480 [4])
1 | CCC(=O)O[C@]1(C(=O)CCl)[C@@H](C)C[C@H]2[C@@H]3CCC4=CC(=O)C=C[C@]4(C)[C@@]3(F)[C@@H](O)C[C@@]21C | 1.03 ± 0.035 | 0.9775 ± 0.0078 | 1.01 ± 0.035 | 0.896 ± 0.27 | 0.893 ± 0.027
2 | O=c1cc(-c2ccccc2)oc2cccc(O)c12 | 0.972 ± 0.068 | 1.04 ± 0.073 | 1.04 ± 0.058 | 0.98 ± 0.0085 | 1.03
3 | COc1c(C)c2c(c(O)c1C/C=C(\C)CCC(=O)O)C(=O)OC2 | 1.03 ± 0.12 | 0.802 ± 0.03 | 1.03 ± 0.065 | 1.045 ± 0.0071 | 1.14 ± 0.11
4 | CC1(C)C(=O)CC[C@@]2(C)C1C[C@@H](O)[C@@]1(C)C3=CC(=O)O[C@@H](c4ccoc4)[C@]3(C)CCC21 (stereo not given in full) | 0.9595 ± 0.0035 | 1.06 | 0.969 ± 0.027 | 0.937 ± 0.028 | 0.967 ± 0.013
5 | Cc1cc(O)cc(C)c1Cl | 0.903 ± 0.012 | 0.8955 ± 0.0021 | 0.918 ± 0.13 | 0.881 ± 0.059 | 1.01
6 | CC12CC3CC(C)(C1)CC(N)(C3)C2 | 1.06 ± 0.16 | 1.05 ± 0.05 | 1.02 ± 0.014 | 1.04 ± 0.064 | 1.04 ± 0.064
7 | OC(CCN1CCCC1)(c1ccccc1)C1CCCCC1 (stereo not given) | 1.03 | 1.01 ± 0.043 | 1.03 ± 0.054 | 1.12 ± 0.15 | 0.981 ± 0.017
8 | O=C(Nc1ccc(C(=O)O)c(O)c1)c1ccccc1 | 1.065 ± 0.0071 | 0.924 ± 0.011 | 1.01 ± 0.032 | 0.83 ± 0.016 | 1.07 ± 0.05
9 | CN1CCC(=C2c3ccccc3CC(=O)c3sccc32)CC1 | 0.988 ± 0.046 | 1.04 ± 0.083 | 0.988 ± 0.017 | 0.956 ± 0.021 | 0.934 ± 0.042
10 | COC(=O)Nc1nc2cc(Sc3ccccc3)ccc2[nH]1 | 1.01 ± 0.014 | 1.03 | 1.03 ± 0.05 | 0.99 ± 0.071 | 0.995 ± 0.05
11 | CC(C)NCC(O)COc1ccc(CC(N)=O)cc1 (stereo not given) | 1.07 ± 0.057 | 0.932 ± 0.016 | 1.02 ± 0.066 | 0.971 ± 0.055 | 1.07 ± 0.064
12 | CCOc1ccc(Cc2nccc3cc(OCC)c(OCC)cc23)cc1OCC | 0.876 ± 0.016 | 0.885 ± 0.056 | 0.921 ± 0.0071 | 0.99 ± 0.13 | 0.95 ± 0.099
13 | COc1c2occc2c(OC)c2c(=O)cc(C)oc12 | 0.99 ± 0.057 | 0.969 ± 0.14 | 0.989 ± 0.016 | 1.2 ± 0.099 | 1.12 ± 0.042
14 | COc1ccc2c(c1)OC/C(=C/c1ccc(OC)c(OC)c1)C2=O | 0.936 ± 0.028 | 0.989 ± 0.086 | 0.966 ± 0.028 | 0.92 ± 0.021 | 0.972 ± 0.083
15 | C=CCc1ccc(O)c(OC)c1 | 0.978 ± 0.013 | 1.07 ± 0.16 | 0.943 ± 0.063 | 1.06 ± 0.12 | 1.09 ± 0.078
16 | COC1=C[C@@H](C)[C@@H]2C[C@H]3OC(=O)C[C@H]4C(C)=C(OC)C(=O)[C@H]([C@@]2(C)C1=O)[C@@]34C | 0.975 ± 0.064 | 0.972 ± 0.054 | 0.979 ± 0.044 | 1.025 ± 0.0071 | 1
17 | CN1C(=O)CC[C@H]1c1cccnc1 | 1.03 ± 0.035 | 1.1 ± 0.078 | 1.07 ± 0.014 | 1.06 ± 0.057 | 0.94 ± 0.073
18 | CC(=O)[C@@]1(O)CC[C@H]2[C@@H]3C[C@H](C)C4=CC(=O)C=C[C@]4(C)[C@@]3(F)[C@@H](O)C[C@@]21C | 1.07 ± 0.085 | 1.03 | 0.957 ± 0.044 | 0.985 ± 0.079 | 0.99 ± 0.057
19 | CC1=CC(=O)c2ccccc2C1=O | 1.04 ± 0.05 | 0.955 ± 0.064 | 1.025 ± 0.0071 | 1.02 ± 0.044 | 0.914 ± 0.013
20 | C[C@@H]1C[C@H]2[C@@H]3CCC4=CC(=O)C=C[C@]4(C)[C@@]3(F)[C@@H](O)C[C@]2(C)[C@@]1(O)C(=O)CO | 1.06 ± 0.071 | 1.05 ± 0.057 | 0.977 ± 0.016 | 1.04 ± 0.082 | 1.05 ± 0.035
21 | COc1c(OC)c2occc2c2oc(=O)ccc12 | 1.004 ± 0.0085 | 0.829 ± 0.16 | 1.02 ± 0.077 | 0.802 ± 0.21 | 0.948 ± 0.011
22 | CC1=C(/C=C/C(C)=C/C=C/C(C)=C/C=C/C=C(C)/C=C/C=C(C)/C=C/C2=C(C)C(=O)[C@@H](O)CC2(C)C)C(C)(C)C[C@H](O)C1=O | 1.05 ± 0.057 | 1.07 ± 0.042 | 1 ± 0.027 | 1.06 ± 0.11 | 0.824 ± 0.099
23 | CN(Cc1cc(Br)cc(Br)c1N)C1CCCCC1 | 0.975 ± 0.036 | 1.04 ± 0.035 | 0.905 ± 0.052 | 0.8435 ± 0.0035 | 0.867 ± 0.022
24 | C/C1=C\CCC(=O)C2CC(C)(C)C2CC1 (stereo not given) | 0.9755 ± 0.00071 | 0.908 ± 0.14 | 0.939 ± 0.012 | 0.918 ± 0.098 | 1.004 ± 0.0078
25 | CC(C(=O)O)c1ccc2c(c1)[nH]c1ccc(Cl)cc12 (stereo not given) | 1.02 ± 0.063 | 1.03 ± 0.061 | 0.968 ± 0.0071 | 1.04 ± 0.042 | 1.09 ± 0.021
26 | CO[C@H]1C[C@H](O[C@H]2[C@H](C)[C@@H](O[C@@H]3O[C@H](C)C[C@H](N(C)C)[C@H]3OC(C)=O)[C@@H](C)C[C@@]3(CO3)C(=O)[C@H](C)[C@@H](OC(C)=O)[C@@H](C)[C@@H](C)OC(=O)[C@@H]2C)O[C@@H](C)[C@@H]1OC(C)=O | 1.06 | 1.01 ± 0.19 | 0.956 ± 0.03 | 1.03 ± 0.11 | 0.945 ± 0.12
27 | CN(C)CCOC(=O)COc1ccc(Cl)cc1 | 0.979 ± 0.0085 | 0.991 ± 0.083 | 0.956 ± 0.052 | 1.21 ± 0.14 | 1.14 ± 0.05
28 | CC1(C)C(=O)C=C[C@]2(C)[C@H]3CC[C@@]4(C)[C@H](c5ccoc5)OC(=O)[C@H]5O[C@]54[C@]3(C)C(=O)C[C@@H]12 | 1.02 | 0.974 ± 0.023 | 0.97 ± 0.033 | 0.871 ± 0.093 | 0.978 ± 0.025
29 | CCCCCCCCCCCCCCCC[N+](C)(C)C | 0.9465 ± 0.0021 | 0.907 ± 0.093 | 0.969 ± 0.12 | 0.754 ± 0.12 | 0.701 ± 0.093
30 | O=C(O[C@@H]1Cc2c(O)cc(O)cc2O[C@@H]1c1cc(O)c(O)c(O)c1-c1c([C@H]2Oc3cc(O)cc(O)c3C[C@H]2OC(=O)c2cc(O)c(O)c(O)c2)cc(O)c(O)c1O)c1cc(O)c(O)c(O)c1 | 1.08 ± 0.05 | 1.15 ± 0.12 | 1.035 ± 0.0071 | 1.03 ± 0.11 | 1.01 ± 0.047
